Compound activity (PubChem BioAssay)
This is a sample that favours compounds with a hit; in the whole collection about 19% have one here.
DT40 TDP1 no CPT – qHTS for Inhibitors of human tyrosyl-DNA phosphodiesterase 1 (TDP1): qHTS in cells in absence of CPT; DT40 Tdp1-/- hTDP1 cells, no CPT, ATP luminescence, 48 h; Potency, µM (series often up to 46.2 µM), inactives show at the top dose activity change, negative = growth inhibition, actives largely listed as inhibitors; 420,000 compounds, 15% hits; AID 686978, 2013; also: potency is read from the fitted curve at half-maximal effect; % is scaled to controls: 0 for no effect and ±100 for the full control effect; nearly all actives have a fitted effect of over 55% in size
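Growth kinetics read by CellTiter-Glo luminescence after ≥48 hr at 37 °C. Cells: DT40 Tdp1-/- stably carrying human TDP1, 400 per well, compound exposure in the absence of CPT (DMSO vehicle).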
IL1B secr inh – inhibitors of inflammasome signaling (IL-1 beta secretion); THP-1 LPS/ATP IL-1B secretion, AlphaLISA, 16 h; hits give low values; activity change, % at 57.5 µM; 360,000 compounds, 4.7% hits; AID 743279; in the data active = activity change below about -50%; inconclusive = mostly about -30% to -49%; also: % is scaled to controls: 0 for no effect and ±100 for the full control effect
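THP-1 cells pretreated 1 hr with compounds (up to 57.5 uM final), then stimulated with LPS (250 ng/mL final) plus ATP (1.25 mM final); secreted IL-1B measured by AlphaLISA after 16 hr, decreased signal indicating inhibition.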
HepG2 tox – counter-screen for TGF-b inhibitors: cytotoxicity in HepG2 cells; Potency, µM (titrated, usually from 46.1 µM), without a hit: at the highest dose activity change, negative = cytotoxicity, actives largely listed as cytotoxic; 410,000 compounds, 0.76% hits; HepG2 CAGA-GFP viability, ATP luminescence, 18 h; also: potency is read from the fitted curve at half-maximal effect
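CellTiter-Glo luminescence gave cytotoxicity after 18 hours at 37 degrees C. The cells were HepG2 CAGA-GFP in 1% FBS DMEM, stimulated with 500 pg/mL TGF-beta after compound addition. %Activity was normalised to no-cell wells (complete cell-killing) and DMSO (no toxicity), and curves were fitted and classified.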
TGFb inhibitor – TGF-b pathway inhibition; Potency, µM (top dose mostly 46.1 µM), for inactives: top-dose activity, negative = inhibition, usual class: inhibitors; 410,000 compounds, 1.2% hits; HepG2 CAGA-GFP TGF-b/SMAD3 reporter, GFP fluorescence, 18 h; TGF-beta stimulated, 500 pg/mL final; AID 588855; also: potency is read from the fitted curve at half-maximal effect; % is scaled to controls: 0 for no effect and ±100 for the full control effect; nearly all actives have a fitted effect of over 65% in size
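Cell-based qHTS in HEPG2 carrying a CAGA-GFP Smad reporter; compounds added before 500 pg/mL final TGF-beta, 18 h incubation at 37 degrees C, GFP fluorescence quantified per cell by imaging cytometry.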
TDP1 cell CPT – DT40-hTDP1 cell growth loss with CPT; chicken DT40 Tdp1-/-;hTDP1 cells + 20 nM CPT, ATP luminescence, 48 h; Potency, µM (series often up to 46.2 µM), for the others: at the highest dose activity change, negative = growth inhibition, most hits filed as inhibitors; 420,000 compounds, 12% hits; AID 686979; also: potency is read from the fitted curve at half-maximal effect; % is scaled to controls: 0 for no effect and ±100 for the full control effect; nearly all actives have a fitted effect of over 55% in size
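Chicken DT40 Tdp1-/- cells complemented with human TDP1, 400 cells/well, exposed to compounds plus 20 nM camptothecin for at least 48 h at 37 C; viability read as ATP content by CellTiter-Glo luminescence.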
S-ASM inh – human S-ASM enzyme inhibition; 340,000 compounds, 0.006% hits; placental ASM, HMU-PC fluorogenic substrate, 60 min; AID 504937; Potency, µM (top dose mostly 57.5 µM), inactives show top-dose activity change, negative = inhibition, most hits filed as inhibitors; also: potency is read from the fitted curve at half-maximal effect
Target sequence (P17405 47-631 limits assumed): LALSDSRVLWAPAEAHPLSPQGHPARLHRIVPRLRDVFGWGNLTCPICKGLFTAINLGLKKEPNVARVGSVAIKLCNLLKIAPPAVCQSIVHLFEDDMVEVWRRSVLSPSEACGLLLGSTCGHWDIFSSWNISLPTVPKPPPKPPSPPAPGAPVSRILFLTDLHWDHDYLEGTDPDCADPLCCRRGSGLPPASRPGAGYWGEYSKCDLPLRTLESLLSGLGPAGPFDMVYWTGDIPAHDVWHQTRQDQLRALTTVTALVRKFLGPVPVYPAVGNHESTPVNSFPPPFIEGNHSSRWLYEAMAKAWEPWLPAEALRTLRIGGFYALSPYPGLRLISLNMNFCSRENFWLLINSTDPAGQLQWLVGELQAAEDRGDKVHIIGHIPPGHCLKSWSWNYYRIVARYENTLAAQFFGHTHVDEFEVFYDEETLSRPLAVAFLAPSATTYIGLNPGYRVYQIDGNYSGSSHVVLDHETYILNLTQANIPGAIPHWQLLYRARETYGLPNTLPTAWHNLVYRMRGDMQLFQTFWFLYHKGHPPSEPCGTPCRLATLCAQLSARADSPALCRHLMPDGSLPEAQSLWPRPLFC
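Fluorogenic HMU-PC substrate (9 uM final) is turned over by placental ASM in 60 min at 37 C after a 10 min compound preincubation. Reaction ended by alkaline stop (pH 10), with fluorescence read at 386/447 nm.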
An asterisk follows results filed as active; ? = inconclusive; nt = no result shown; [ ] = another dose, or the depositor's remark. Unless noted, calls follow the shape of the dose curve; as a rule, active = well fitted curve in the direction sought with a large enough effect; inconclusive = small, poorly fitted or top-dose-only effect, or another doubt; inactive = no such curve, though single readings can be large; an effect the other way counts as inactive or inconclusive.

SMILES | DT40 TDP1 no CPT | IL1B secr inh | HepG2 tox | TGFb inhibitor | TDP1 cell CPT | S-ASM inh
O=C(CC1C(=O)NCCN1Cc1ccccc1C(F)(F)F)NCCN1CCOCC1 (configuration not stated) | 15% | 5 | 4% | 7% | 4% | 7%
COc1ccc(-c2nc3nc(C)cc(Nc4ccc(C(C)=O)cc4)n3n2)cc1 | 15µM* | nt | -10% | ? | ? | nt
CCC(C)(C)NC(=O)c1cc(S(=O)(=O)N2CCc3ccccc32)cn1C | 15µM* | 21 | -10% | -19% | 21µM* | -4%
Cc1ccc(Sc2ccc(N3CCC(C(=O)Nc4cc(C)cc(C)c4)CC3)nn2)cc1 | -21% | nt | -6% | -12% | -8% | nt
Cc1ccccc1OCCN1CCC(Cc2ccccc2)CC1 | 21µM* | -10 | -47% | -23% | ? | -3%
CC(=O)NCc1ccc(S(=O)(=O)NC(C)CCc2ccccc2)cc1 (configuration not stated) | -9% | 2 | -6% | 6% | 7% | -2%
O=C(COC(=O)COc1ccccc1)NCc1ccco1 | -19% | -2 | -22% | -10% | 5% | 1%
CSCC[C@H](NC(=O)OC(C)(C)C)C(=O)N/N=C/c1cccc2nccnc12 | ? | 24 | -26% | 15% | ? | -2%
Cc1nc(SCc2nc3ccc(Cl)cc3[nH]2)c2oc3ccccc3c2n1 | nt | nt | -15% | 7.9µM* | nt | -18%
Cc1ccccc1C(=O)Nc1ccc2nc(SCC(=O)N3CCc4ccccc43)sc2c1 | 3.7µM* | nt | 0% | -9% | 5.2µM* | nt
Cc1ccc2ncnc(Oc3ncccc3NC(=O)C(C)(C)C)c2c1 | -9% | 20 | 8% | -6% | 1% | -1%
CCN(CC)S(=O)(=O)c1ccc2c(c1)N(CC(=O)NCCc1ccccc1)C(=O)CO2 | -17% | nt | -50% | nt | -21% | nt
COc1ccc(Cc2nc3ccc(C(=O)NCCc4ncccc4C)cc3o2)cc1OC | 23µM* | -5 | -28% | -3% | 21µM* | nt
N#C/C(=C\c1ccncc1)c1nc2c(s1)CCCC2 | -30% | 57 | -23% | -24% | -14% | 256%
O=S(=O)(c1ccccc1)N1CCC2(CCCN(c3ncccn3)C2)CC1 | ? | nt | nt | nt | -4% | nt
O=C(NNC(=O)c1cc(-c2ccccc2)nn1-c1ccccc1)c1ccccc1 | ? | -97* | -4% | -24% | -11% | -11%
C=CCNC(=O)C(=O)NCC(c1ccc2c(c1)OCO2)N1CCOCC1 (configuration not stated) | 18% | -8 | 0% | -2% | -1% | 6%
CC(C)(C)NC(=O)C(c1ccc(C(F)(F)F)cc1)n1c(=O)c(-c2ccco2)nc2ccccc21 (configuration not stated) | 18µM* | 27 | nt | nt | 16µM* | nt
CC(C)N1CCN(c2ccc(OCC3COC(Cn4cncn4)(c4ccc(Cl)cc4Cl)O3)cc2)CC1 (configuration not stated) | ? | -53* | -11% | -18% | ? | -4%
O=C1C2CC=CCC2C(=O)N1n1cnnc1 (configuration not stated) | 9% | -2 | 9% | 0% | 2% | 8%
CCC(=O)N1CCN(c2nc3c(C)cccc3s2)CC1 | ? | nt | 1% | 6% | ? | nt
CCOC(=O)c1ccc(Nc2nc3ccc(C(=O)c4ccccc4)cc3n3c(C)nnc23)cc1 | -18% | nt | -11% | -6% | -22% | nt
CCOc1ccccc1OCC(=O)NCc1ccco1 | 13µM* | -1 | -13% | 1% | 29µM* | 0%
